GDH-TPI counter = counter-screen for M. tuberculosis FBA inhibitors: GDH-TPI coupled enzymes; GDH-TPI coupled enzyme counterscreen, NADH absorbance; inhibition, % at 4.8 µM; 1.2% of 360,000 active; AID 588335; in the data active = inhibition above about 30%;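 also: 0% = DMSO wells and 100% = wells lacking the enzyme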
FBA Mtb inh = Mtb fructose-bisphosphate aldolase inhibition | 2.3% of 360,000 active | AID 588726 | inhibition, % at 1 µM | purified M. tuberculosis FBA, fluorescence read-out; in the data active = inhibition above about 27%;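 also: 0% = vehicle and 100% = reference inhibitor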
Rv3671c inh = inhibitors of M. tuberculosis serine protease Rv3671c; inhibition, % at 5.96 µM; P9WHR9; 0.048% of 320,000 active; in the data active = inhibition above about 38%;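 also: extracellular domain of Rv3671c used as enzyme; 0% = enzyme with DMSO and 100% = no enzyme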
Mtb UGM inh = inhibitors of M. tuberculosis UDP-galactopyranose mutase; P9WIQ1; purified UGM, fluorescence polarization probe displacement; inhibition, % at 10 µM; 0.06% of 320,000 active; in the data active = inhibition above about 10%, passing the limit was not always enough
Target sequence (P9WIQ1 whole entry, looked up): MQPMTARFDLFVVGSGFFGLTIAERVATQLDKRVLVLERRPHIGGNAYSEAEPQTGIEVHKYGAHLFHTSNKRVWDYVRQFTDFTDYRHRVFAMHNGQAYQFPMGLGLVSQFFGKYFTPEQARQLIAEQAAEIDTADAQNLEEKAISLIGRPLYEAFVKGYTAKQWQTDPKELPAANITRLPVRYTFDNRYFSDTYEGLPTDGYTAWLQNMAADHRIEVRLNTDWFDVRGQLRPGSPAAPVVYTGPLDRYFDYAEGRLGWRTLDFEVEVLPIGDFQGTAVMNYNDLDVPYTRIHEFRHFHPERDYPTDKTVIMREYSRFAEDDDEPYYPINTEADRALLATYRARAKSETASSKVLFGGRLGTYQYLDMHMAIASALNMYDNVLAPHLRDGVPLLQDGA
Vc quorum ag = quorum light induction in luxS cqsA deficient V. cholerae; V. cholerae BH1578 lux reporter, luminescence, 6 h; activation, % at 18.7 µM; 0.16% of 350,000 active; in the data active = activation mostly above about 9.7%, no sharp cut-off
RecA intein inh = blocks M. tuberculosis RecA intein splicing; cell-free RecA intein splicing, fluorescence; inhibition, % (concentration not given with the values); 0.75% of 290,000 active; in the data active = inhibition above about 30%;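 also: 0% = vehicle wells and 100% = reference inhibitor control wells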
* hit, by the source's call; i = inactive; · = no result shown; + = active, no number. Compounds with a hit are over-represented: about 4.1% of the library has one in this group of screens.

SMILES | GDH-TPI counter | FBA Mtb inh | Rv3671c inh | Mtb UGM inh | Vc quorum ag | RecA intein inh
CC(C)CC(=O)Nc1nc(-c2ccc(S(=O)(=O)N3CCOCC3)cc2)cs1 | -1.0 | 31.4* | · | · | -3.6 | -2.3
CNc1ncc(C(=O)c2ccc(-c3ccccc3)cc2)s1 | 21.0 | -1.1 | -9.9 | 0.0 | -0.4 | -1.8
O=C1c2cc([N+](=O)[O-])ccc2-c2ncccc21 | 8.8 | -0.3 | -4.6 | 1.4 | -0.5 | 46.3*
CCOc1cc(-c2nccc3cc(OC)c(OC)cc23)cc(OCC)c1OCC | 12.4 | 3.7 | -6.7 | -4.2 | -1.5 | 0.8
CC(=O)Nc1c(OC(C)=O)ccc2c(C)cc(=O)oc12 | 12.4 | + | 4.6 | -1.4 | -0.1 | -85.2
CCCCCCNC(=O)C(C#N)c1nc2ccccc2nc1N1CCOCC1 (centres undefined) | 4.0 | 1.6 | 1.3 | 14.0* | · | -21.6
Cc1ccnc(N/C=C(/NC(=O)c2ccccc2)C(=O)N/N=C\c2ccc(Cl)cc2)n1 | 91.1* | -5.5 | -10.4 | -0.6 | i | -0.4
COc1ccc(/C=C/C(=O)NC(=S)Nc2ccc(S(=O)(=O)Nc3cc(C)on3)cc2)cc1 | 34.7* | -0.1 | -48.3 | 1.3 | -0.5 | 5.6
Cc1ccc(N2C(=O)C(Cl)=C(N3CCCCCC3)C2=O)cc1 | 8.4 | -2.8 | 1.6 | 1.9 | -0.4 | 8.9
CN(Cc1ccc(Cl)c(Cl)c1)C(=O)C1CC(=O)N(c2ccc3c(c2)OCCO3)C1 (centres undefined) | -6.2 | -0.2 | · | · | i | ·
CC(NC(=O)c1ccc2c(c1)OCCO2)C(=O)O (centres undefined) | -6.4 | -0.9 | -3.3 | -6.0 | i | 0.3
c1ccc2c(c1)ncc1cccn12 | 16.7 | + | 1.5 | 0.3 | i | 0.1
COc1ccc(COc2cc(-c3cccc(OC)c3)nc3ccc(NC(C)=O)cc23)cc1 | 10.3 | 136.0* | -135.4 | -0.9 | i | -3.3
COc1ccc(S(=O)(=O)N2CCOCC2)cc1NC(=O)/C=C/c1ccc(F)cc1 | 8.3 | -3.2 | · | · | i | ·
Cc1cc(C)c(C)c(S(=O)(=O)ON2C(=O)c3ccccc3C2=O)c1C | 1.9 | 35.2* | -0.9 | 1.2 | i | ·
CCOC(=O)C1CCN(S(=O)(=O)c2ccc3[nH]c(=O)c(=O)[nH]c3c2)CC1 | 5.0 | 13.0 | 5.2 | 1.7 | i | -3.5
COc1cc(Cn2c3ccc(NC(=O)CCc4ccccc4)cc3c(=O)n2C)ccc1F | 12.9 | 156.7* | · | · | i | ·
NS(=O)(=O)c1ccc(N2N=C(c3ccccc3)CC2c2ccc(F)cc2)cc1 (centres undefined) | 9.4 | + | 7.2 | -2.3 | 3.4 | -27.0
CCCn1c(N)c(N(CCOC)C(=O)c2ccccc2)c(=O)[nH]c1=O | -3.1 | -1.3 | 2.6 | 0.9 | -0.4 | -0.9
CCCCCCOC(=O)C1=C(C)NC(=O)NC1c1ccc2c(c1)OCO2 (centres undefined) | 0.0 | -0.6 | -6.3 | 1.4 | -0.4 | -1.7
O=C(c1ccc(F)cc1F)N1CCN(c2ccccn2)CC1 | 1.5 | 9.2 | -5.4 | 0.5 | i | 1.5
O=C1C=C(N2CCOCC2)c2cccc3cccc1c23 | 20.9 | 2.6 | · | · | i | ·
COc1ccc(-c2nnn(CC(=O)N(CCCO)C(C(=O)NC3CCCC3)c3ccc(F)cc3)n2)cc1 (centres undefined) | 11.8 | -3.0 | -0.2 | 0.3 | -1.4 | 0.8
COCc1[nH]nc2c1C(c1cccc(OC)c1)C(C#N)=C(N)O2 (centres undefined) | 13.1 | 4.0 | -7.7 | 6.4 | -0.4 | 57.3*
COc1ccc(CC2S/C(=N/N=C/c3ccc(O)cc3)NC2=O)cc1 (centres undefined) | 15.7 | -0.9 | -10.0 | 4.5 | -0.4 | 3.6
SMILES | GDH-TPI counter | FBA Mtb inh | Rv3671c inh | Mtb UGM inh | Vc quorum ag | RecA intein inh
COC(=O)c1cc2c(s1)-c1ccccc1OC2 | 15.4 | + | 3.5 | -1.0 | -0.1 | -24.2
O=C(Nc1ccc(-c2nc3ccccc3o2)c(O)c1)c1cc(-n2cnnc2)ccc1Cl | 42.5* | 13.1 | -3.3 | -1.9 | 5.9 | ·
CC(=O)Nc1sc(N/N=C\c2ccc(O)cc2)nc1-c1cccs1 | 43.9* | -0.5 | 0.2 | -1.1 | -0.8 | 2.3
COc1ccccc1/C=C1\SC(=O)N(CC(=O)N(C)C2CCS(=O)(=O)C2)C1=O (centres undefined) | 31.0* | -0.8 | 7.0 | -1.8 | i | 0.0
O=C(C1CCN(S(=O)(=O)c2ccccc2F)CC1)N1CCN(Cc2ccc3c(c2)OCO3)CC1 | 8.2 | 0.3 | 1.5 | 0.6 | -3.9 | ·
CC(N)=Nc1ccc([N+](=O)[O-])cc1 | 7.0 | -1.3 | -1.6 | 14.2* | i | 0.5
C=CCNC(=O)C(=O)NCC1CCCN1CC (centres undefined) | -6.9 | -0.7 | -7.7 | 0.4 | 0.3 | -3.0
CC(/C=N/NC(=O)c1sc(N)nc1C)=C\c1ccccc1 | 37.0* | -4.4 | 5.8 | -1.0 | i | -1.0
COc1ccc(/C=N/NC(=O)c2[nH]c(C)c(C(=O)N/N=C/c3ccc(OC)cc3)c2C)cc1 | 100.0* | -2.6 | -3.4 | · | -0.2 | -5.1
O=[N+]([O-])c1ccccc1C=NN1CCCCCC1 | -4.4 | -0.8 | · | · | i | ·
CCN(CC)C(=O)CSc1nc2c(sc(=S)n2-c2ccccc2)c(=O)n1-c1ccc(OC)cc1OC | 2.6 | + | -1.6 | -0.4 | 0.6 | -57.0
CC(=O)NC(Cc1cccc(C)c1)C(=O)NC1CCN(S(=O)(=O)c2ccccc2)CC1 (centres undefined) | -14.9 | -5.1 | 11.4 | -2.5 | -0.3 | 2.6
COc1cc(/C=N/N=C2/NC(=O)C(CC(=O)O)S2)ccc1OCc1ccc(Cl)cc1 (centres undefined) | 50.6* | -4.7 | -0.3 | 1.7 | -0.4 | -1.2
O=c1c2ccccc2nc(COc2ccccc2)n1/N=C/c1ccc(O)c(O)c1 | 33.8* | 4.2 | -5.8 | 0.6 | -0.4 | 2.8
N#CC1=C(N)Oc2n[nH]c(-c3cccs3)c2C1c1ccoc1 (centres undefined) | 16.6 | -3.3 | -8.1 | 0.7 | -0.3 | 84.8*
CN1CCSc2ccc(C(=O)Nc3cccc(F)c3)cc21 | 13.0 | 21.3 | -10.3 | 0.1 | -0.3 | -2.7
N/C(=N\N=C\c1ccc2c(c1)OCO2)c1nonc1N | 31.9* | 1.7 | -9.9 | 0.1 | -0.1 | -1.1
Cc1onc(-c2c(F)cccc2Cl)c1C(=O)NCc1ccc(S(N)(=O)=O)cc1 | 7.6 | -2.0 | -6.4 | 0.3 | -0.4 | ·
COc1ccc(NC(=S)NC(NC(=O)CCl)C(Cl)(Cl)Cl)c([N+](=O)[O-])c1 (centres undefined) | -3.1 | -3.9 | -8.9 | -0.9 | i | 55.0*
CC(C)Oc1ccc(CN2CCC2(C)C(=O)NCc2cccc3ccccc23)cc1 (centres undefined) | 9.7 | 5.6 | · | · | i | ·
CC(C)c1ccc(/C=C2\SC(=O)N(CC(=O)NCCCn3ccnc3)C2=O)cc1 | 47.4* | 1.6 | -0.5 | 0.1 | i | 8.0
CC(=O)N1CCN(CC(=O)Nc2cc(F)ccc2C)CC1 | 12.7 | -0.3 | 6.8 | -1.7 | -0.4 | 1.6
O=C(Cn1cc(COc2ccc(Br)cc2)nn1)c1ccc(O)cc1 | 29.2 | -0.2 | · | · | -0.7 | ·
CCn1nc(C(=O)Nc2cc(Cl)ccc2-n2cncn2)c2ccccc2c1=O | -5.3 | -1.9 | 2.9 | 0.9 | i | 0.4
COc1cc(/C=C2\C(=N)N3N=C(S(=O)(=O)CC(C)C)SC3=NC2=O)ccc1OC(=O)c1ccco1 | · | · | -6.2 | -7.1 | · | 31.8*
